These results are taken from PubChem BioAssay (Tox21).

“And” between values parts separate entries of the source, which are not always exact repeats. Equal entries are not always repeated. Results filed as inconclusive are left out. Where a structure was tested more than once in an assay, its records may differ in their call. The source made the active and inactive calls. Unless noted, the call rests on the fitted dose curve; in most records, active means well fitted curve in the direction sought with a large enough effect in the repeat runs; inconclusive means weak or mixed curves; inactive means no such curve, though single readings can be large; an effect the other way counts as inactive or inconclusive.

For experiment [1], the target named is Luciferin 4-monooxygenase (Photinus pyralis) (UniProt P08659). The experiment is described as follows: qHTS assay to identify small molecule inhibitors of firefly luciferase (AID 1224835). Further: nearly all actives have a fitted effect of over 25% in size. Further: potency means the concentration at half of the fitted maximal effect. A digest of the protocol: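 Biochemical qHTS: compounds run as interplate titrations against purified firefly enzyme, with D-luciferin and ATP each at its KM concentration. Light output recorded by CCD imaging.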

Experiment [2] can be described thus: qHTS assay to identify small molecule agonists of the constitutive androstane receptor (CAR) signaling pathway - cell viability counter screen (AID 1224836). Further: nearly all actives have a fitted effect of over 45% in size. Further: potency means the concentration at half of the fitted maximal effect. A digest of the protocol: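 Compound titrations (15 concentrations) went onto HepG2-CYP2B6-hCAR cells 4 h after seeding, alongside PK11195 at a final 0.75 uM; a 23 h, 37 C/5% CO2 incubation preceded CellTiter-Fluor viability measurement.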
(In qHTS, concentration-response curves come from the screen itself.)

Experiment [3] in a line: qHTS assay to identify small molecule antagonists of the constitutive androstane receptor (CAR) signaling pathway - cell viability counter screen (AID 1224837). Further: nearly all actives have a fitted effect of over 45% in size. Further: potency means the concentration at half of the fitted maximal effect. A digest of the protocol: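 CITCO at 50 nM final was added alongside compounds (15 concentrations) to double-stable hCAR/CYP2B6-2.2kb HepG2 cells. Following 23 hr at 37 C, cell viability was quantified by CellTiter-Fluor fluorescence intensity.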

In experiment [4] the target is Nuclear receptor subfamily 1 group I member 3 (Homo sapiens) (UniProt Q14994). The experiment is described as follows: qHTS assay to identify small molecule agonists of the constitutive androstane receptor (CAR) signaling pathway (AID 1224839).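 Further: HepG2 cells stably carrying human CAR and a CYP2B6 luciferase reporter; nearly all actives have a fitted effect of over 15% in size.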 A digest of the protocol:
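In this screen, CAR-driven CYP2B6 promoter activity is measured by luminescence in HepG2-CYP2B6-hCAR cells after 24 h with test compounds and 0.75 uM PK11195 (final concentration).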

Experiment [5] can be described thus: qHTS assay to identify small molecule antagonists of the estrogen related receptor signaling pathway with the pleiotropic PPARgamma coactivator (PGC) from Tox21 10K library - cell viability counter screen (AID 1224840; active means well fitted cell-killing curve with a large enough effect in the repeat runs, not every such curve was filed as active; further: nearly all actives have a fitted effect of over 40% in size; further: potency means the concentration at half of the fitted maximal effect). A digest of the protocol: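 Readout: fluorescence intensity from CellTiter-Fluor after 30 min at 37 C/5% CO2. Preceded by 17.5 h treatment of PGC/ERR cells with DMSO-dissolved compounds, added 6 h post-seeding.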

A short description of experiment [6]: qHTS assay to identify small molecule agonists of the estrogen related receptor signaling pathway with the pleiotropic PPARgamma coactivator (PGC) from Tox21 10K library (AID 1224842). Further: nearly all actives have a fitted effect of over 15% in size. Further: potency means the concentration at half of the fitted maximal effect. A digest of the protocol:
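PGC/ERR reporter cell line, 2,000 cells per well, incubated 6 h at 37 C before 23 nL compound in DMSO was added. After 18 h at 37 C, One-Glo luminescence read following 30 min at room temperature.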

Experiment [7] concerns the target Thyrotropin receptor (Homo sapiens) (UniProt P16473). The experiment is described as follows: qHTS assay to identify small molecule agonists of the thyroid stimulating hormone receptor (TSHR) signaling pathway (AID 1224843; calls by dose curve; further: nearly all actives have a fitted effect of over 45% in size). A digest of the protocol:
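HEK293/TSHR, 800 cells/well; cpd 30 min RT; add cAMP-d2 + anti-cAMP-cryptate, 1 h RT; fluorescence read on plate reader. 15-pt titration, n=3.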

Experiment [8] in a line: qHTS assay to identify small molecule agonists of the hypoxia (HIF-1) signaling pathway - cell viability counter screen (AID 1224844; calls by dose curve; further: nearly all actives have a fitted effect of over 50% in size; further: potency means the concentration at half of the fitted maximal effect). A digest of the protocol:
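In this counter screen, HRE-bla ME-180 cell viability after 17 hrs of compound exposure at 37C was read by CellTiter-Glo luminescence, multiplexed with the beta-lactamase reporter measurement.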

Experiment [9] can be described thus: qHTS assay to identify small molecule agonists of the hypoxia (HIF-1) signaling pathway (AID 1224846; active means well fitted activation curve with a large enough effect in the signal ratio in the repeat runs, not every such curve was filed as active; the % refers to the signal ratio). A digest of the protocol:
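ME-180 HRE-bla reporter cells; compounds in DMSO, 17 h at 37C; read-out beta-lactamase via CCF4-AM FRET.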

A short description of experiment [10]: qHTS assay to identify small molecule agonists of H2AX - cell viability counter screen (AID 1224847; calls by dose curve; further: nearly all actives have a fitted effect of over 30% in size; further: potency means the concentration at half of the fitted maximal effect; on activity change, negative = cytotoxicity: top concentration of the series differs between compounds). A digest of the protocol:
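Read-out: CellTiter-Glo luminescence, 30 min RT. Cells: wild-type CHO-K1, 1000/well, 10% FBS, plated overnight at 37C. Treatment: 15 concentrations, 3 hr, 37C, 0.76% DMSO.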

Experiment [11] can be described thus: qHTS assay to identify small molecule agonists of the estrogen related receptor (ERR) signaling pathway from Tox21 library (AID 1224849; calls by dose curve; further: nearly all actives have a fitted effect of over 15% in size). Particulars: ERR reporter cell line, ONE-Glo luciferase, 18 h. A digest of the protocol: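 Luciferase activity in ERR pathway reporter cells served as the agonist readout; exposure lasted 18 h at 37 C, with ONE-Glo detection after 30 min at room temperature.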

Experiment [12] can be described thus: qHTS RealTime-Glo MT Cell Viability Assay in HEK293 cells - 32 hour (AID 1224868). Further: nearly all actives have a fitted effect of over 50% in size. Further: potency means the concentration at half of the fitted maximal effect. On activity change, negative = cytotoxic: top concentration of the series differs between compounds. A digest of the protocol: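 Viability tracked continuously by luminescence as live cells reduce a prosubstrate for NanoLuc; HEK293 cells preincubated 5 h, compound-treated at 37 C, and read at 0, 8, 16, 24, 32 and 40 h.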
Experiment [13] is described as follows: A CellTox Green Cytotoxicity Assay to monitor cytotoxicity in HEK293 cells - 0 hour (AID 1224869). Further: nearly all actives have a fitted effect of over 50% in size. A digest of the protocol: (§1)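 Real-time, in one plate: 600 HEK293 cells/well with dead-cell DNA dye, pinned compound after 5 h, 37 C incubation over 40 h; viable cells give no appreciable fluorescence.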
A short description of experiment [14]: qHTS RealTime-Glo MT Cell Viability Assay in HepG2 cells - 40 hour (AID 1224870). Further: nearly all actives have a fitted effect of over 50% in size. Further: potency means the concentration at half of the fitted maximal effect. A digest of the protocol:
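HepG2 cells (600/well) mixed with RealTime-Glo MT reagent, settled 5 h at 37 C/5% CO2 before compound addition. Nonlytic NanoLuc luminescence from viable-cell prosubstrate reduction read repeatedly during 40 h treatment at 37 C.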

Experiment [15] in a line: A CellTox Green Cytotoxicity Assay to monitor cytotoxicity in HEK293 cells - 40 hour (AID 1224871). Further: nearly all actives have a fitted effect of over 45% in size. Further: potency means the concentration at half of the fitted maximal effect. A digest of the protocol:
as §1

A short description of experiment [16]: qHTS assay to identify small molecule antagonists of the estrogen related receptor signaling pathway with the pleiotropic PPARgamma coactivator (PGC) from Tox21 10K library (AID 1224841; call rule not given here). A digest of the protocol: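 One-Glo luminescence, measured after half an hour at room temperature, quantified reporter output of PGC/ERR cells. These had been plated at 2,000 per well, incubated 6 h, dosed with compounds in DMSO, then kept 18 h at 37 C.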

Experiment [17] can be described thus: qHTS assay to identify small molecule antagonists of the estrogen related receptor (ERR) signaling pathway from Tox21 library (AID 1224848). Further: nearly all actives have a fitted effect of over 50% in size. Further: potency means the concentration at half of the fitted maximal effect. A digest of the protocol:
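Compounds dissolved in DMSO are pin-transferred onto ERR reporter cells (2,000 per well) that have settled for 6 h at 37 C. Plates then incubate 18 h at 37 C before ONE-Glo luciferase reagent and a luminescence read 30 min later.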

Experiment [18] in a line: qHTS RealTime-Glo MT Cell Viability Assay in HepG2 cells - 24 hour (AID 1224867). Further: nearly all actives have a fitted effect of over 50% in size. Further: potency means the concentration at half of the fitted maximal effect. A digest of the protocol: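 Viability was tracked continuously by NanoLuc luminescence from prosubstrate reduced by living HepG2 cells, at successive time points over 40 h of compound exposure. Cells with reagent were preincubated 5 h at 37 °C before compound addition.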
Experiment [19] in a line: qHTS assay to identify small molecule agonists of H2AX (AID 1224845; active means well fitted activation curve with a large enough effect in the signal ratio in the repeat runs, not every such curve was filed as active; the % refers to the signal ratio). A digest of the protocol:
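Wild-type CHO-K1 cells, plated overnight, exposed 3hr at 37C to 15 concentrations (0.76% DMSO final). Lysed, then HTRF anti-pH2AX (S139) cryptate and anti-H2AX-d2 antibodies, 24 hr room temperature; 665/620 nm emission read.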
On the % scale 0 is the no-effect control and ±100 the full control effect.

Sequence of Luciferin 4-monooxygenase (Photinus pyralis) (P08659 whole entry, looked up): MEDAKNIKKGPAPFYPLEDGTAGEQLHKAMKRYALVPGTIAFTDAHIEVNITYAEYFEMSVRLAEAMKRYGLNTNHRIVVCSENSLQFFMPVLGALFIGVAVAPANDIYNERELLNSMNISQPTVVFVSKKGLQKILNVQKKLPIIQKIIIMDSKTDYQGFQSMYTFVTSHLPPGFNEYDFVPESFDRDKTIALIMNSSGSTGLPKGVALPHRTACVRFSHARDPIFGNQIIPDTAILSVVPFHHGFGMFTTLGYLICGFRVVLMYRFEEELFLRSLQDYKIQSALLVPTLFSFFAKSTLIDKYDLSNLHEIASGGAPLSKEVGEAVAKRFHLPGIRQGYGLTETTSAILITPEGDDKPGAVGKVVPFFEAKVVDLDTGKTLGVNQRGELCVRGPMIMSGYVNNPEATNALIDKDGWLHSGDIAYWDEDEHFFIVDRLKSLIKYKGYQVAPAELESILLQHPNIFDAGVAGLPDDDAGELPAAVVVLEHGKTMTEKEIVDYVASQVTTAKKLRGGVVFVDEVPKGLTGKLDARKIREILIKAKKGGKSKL
Sequence of Thyrotropin receptor (Homo sapiens) (P16473 whole entry, looked up): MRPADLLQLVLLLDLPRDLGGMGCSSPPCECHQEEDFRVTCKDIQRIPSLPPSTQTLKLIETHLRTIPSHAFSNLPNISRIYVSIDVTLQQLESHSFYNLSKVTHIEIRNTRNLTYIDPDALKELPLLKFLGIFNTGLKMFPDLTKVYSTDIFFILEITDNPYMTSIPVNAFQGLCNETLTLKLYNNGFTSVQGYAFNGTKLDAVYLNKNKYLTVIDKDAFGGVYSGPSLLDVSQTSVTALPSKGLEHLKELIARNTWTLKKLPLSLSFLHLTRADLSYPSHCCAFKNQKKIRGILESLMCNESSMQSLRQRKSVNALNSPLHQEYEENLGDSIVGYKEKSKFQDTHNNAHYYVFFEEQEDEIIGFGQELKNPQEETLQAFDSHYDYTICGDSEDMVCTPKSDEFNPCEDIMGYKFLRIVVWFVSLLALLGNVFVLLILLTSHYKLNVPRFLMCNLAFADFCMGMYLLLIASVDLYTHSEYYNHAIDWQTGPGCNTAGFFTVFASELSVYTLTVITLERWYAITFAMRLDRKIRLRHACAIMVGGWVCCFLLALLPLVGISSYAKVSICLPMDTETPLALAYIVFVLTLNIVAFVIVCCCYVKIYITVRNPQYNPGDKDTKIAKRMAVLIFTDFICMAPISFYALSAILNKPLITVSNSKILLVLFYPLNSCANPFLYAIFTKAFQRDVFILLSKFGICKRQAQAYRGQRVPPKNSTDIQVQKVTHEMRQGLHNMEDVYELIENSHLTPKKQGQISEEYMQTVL
Sequence of Nuclear receptor subfamily 1 group I member 3 (Homo sapiens) (Q14994 whole entry, looked up): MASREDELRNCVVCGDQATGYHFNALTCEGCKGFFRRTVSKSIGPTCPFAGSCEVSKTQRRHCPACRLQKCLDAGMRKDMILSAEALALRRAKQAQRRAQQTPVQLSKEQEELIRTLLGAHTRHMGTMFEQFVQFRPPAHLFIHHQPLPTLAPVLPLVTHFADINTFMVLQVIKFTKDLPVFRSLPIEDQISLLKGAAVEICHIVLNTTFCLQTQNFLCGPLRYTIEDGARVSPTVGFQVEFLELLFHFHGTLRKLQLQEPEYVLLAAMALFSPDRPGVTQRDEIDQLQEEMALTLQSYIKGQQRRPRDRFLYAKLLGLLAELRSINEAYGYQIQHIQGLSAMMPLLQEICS

As for `COc1cc(S(=O)(=O)O)c(C)cc1N=Nc1c(O)ccc2cc(S(=O)(=O)O)ccc12`, the Potency was 63.3 µM (active) in [1]; 30.6 µM (active) in experiment [2]; 27.3 µM (active) in experiment [3]; 27.3 µM (active) in experiment [5]; 45 µM (active) in experiment [10]. The Potency entry in experiment [4], in experiment [6], in experiment [7], in [8], in experiment [9] and in experiment [12] was “inactive” throughout. Besides, the Potency entry in experiment [13], in experiment [14] and in experiment [15] was “inactive” throughout. Also, in experiment [11] (at 92.4 µM (top of the series)), the activity change, positive = activation is -21.5% (inactive).

Consider `O=c1oc2cc(O)ccc2c2oc3cc(O)ccc3c12`, for which the Potency is 19.2 µM (active) in experiment [1] and 58.6 µM (active) in [6]. Further, the Potency result in [2], in experiment [3], in [5], in experiment [16], in experiment [8] and in experiment [10] was “inactive” in each case. Further, the Potency result in experiment [17], in experiment [13], in experiment [14] and in experiment [15] was “inactive” each time.

Consider `CCN(CC)C(=O)c1cc(S(=O)(=O)Cc2ccccc2)c(N2CCC(c3ccccc3)CC2)cc1N(CC)CCN(C)C`, for which the Potency result in [1], in [4], in experiment [6], in experiment [9] and in experiment [13] was “inactive” each time. The Potency in experiment [2] is 21.4 µM (active); in [3], 24.1 µM (active); in experiment [5] it was 21.4 µM (active); in [8] it was 10.8 µM (active); in [17], 21.4 µM (active); in [18], 17.2 µM (active). The values for the Potency in experiment [12], in [14] and in [15] were 8.61 µM (active), 13.6 µM (active) and 17.2 µM (active), respectively. In experiment [11] (at 42.5 µM (top of the series)), the activity change, positive = activation is -79.2% (inactive).

As for `CCCCC(CC)CN1CN(CC(CC)CCCC)CC(C)(N)C1` (centres undefined), the Potency result in [1], in experiment [2], in [3], in [5], in experiment [16] and in experiment [6] was “inactive” in each case. Moreover, the Potency entry in [13] was “inactive”. The activity change, positive = activation in experiment [11] (at 42.5 µM (top of the series)) was -16.4% (inactive). The Potency in [18] was 16.9 µM (active); in experiment [12], 8.49 µM (active); in experiment [14], 21.3 µM (active).

As for `Cc1ccc(O)c(N)c1`, the Potency was 31.8 µM (active) in experiment [1] and 39 µM (active) in [8]. The Potency result in [2], in experiment [3], in experiment [5], in [18], in experiment [14] and in [15] was “inactive” throughout.

In the case of `Oc1c(I)cc(Cl)c2cccnc12`, the Potency result in experiment [1], in [2], in [16], in experiment [6], in experiment [8] and in experiment [10] was “inactive” throughout. The Potency entry in experiment [18], in [13] and in experiment [14] was “inactive” throughout. In addition, the Potency was 27.3 µM (active) in experiment [5]; 19.3 µM (active) and 11.9 µM (active) in [17]; 24.5 µM (active) in [12]; 12.3 µM (active) and inactive in [15]. Moreover, the activity change, positive = activation in experiment [11] (at 42.5 µM (top of the series)) was -30.5% (inactive); in experiment [11] (at 92.4 µM (top of the series)) it was -54.8% (inactive).

`O=C1CCc2cc(OCCCCc3nnnn3C3CCCCC3)ccc2N1`: the Potency result in experiment [1], in experiment [2], in [3], in experiment [5], in experiment [8] and in experiment [19] was “inactive” each time. Also, the Potency result in [10], in experiment [18], in [13] and in [14] was “inactive” throughout.

As to `CC(C)(C)CC(C)(C)c1ccc(Nc2ccc(C(C)(C)CC(C)(C)C)cc2)cc1`, in [1], the activity change, negative = inhibition is -2.16% [at 10.5 µM] (inactive). Further, the viability change, negative = cytotoxic in experiment [2] is -0.428% [at 8.39 µM] (inactive); in [5] it was -0.792% [at 8.39 µM] (inactive). The activity change, negative = cytotoxicity is 7.27% [at 8.39 µM] (inactive) in experiment [3], 0.53% [at 6.97 µM] (inactive) in experiment [8] and 0.0274% [at 6.97 µM] (inactive) in experiment [18]. In addition, the results for the activation in [7] and in experiment [9] were 21.9% [at 8.39 µM] (inactive) and 3.2% [at 7.01 µM] (inactive), respectively. Also, the activation (H2AX phosphorylation) in experiment [19] was 0.788% [at 14 µM] (inactive). For the same compound, the activity change, negative = cytotoxic in experiment [12] was 9.22% [at 6.97 µM] (inactive); in experiment [14], -1.04% [at 6.97 µM] (inactive). Also, in [13], the cytotoxicity is 3.78% [at 6.97 µM] (inactive). For the same compound, the cytotoxicity increase in experiment [15] is 0.599% [at 6.97 µM] (inactive).
